SMILES strings stand for the structures. Inconclusive results are not listed. A call without a number means that no potency is given here. Values without a mark were called inactive. Calls of active or inactive are those of the source. Calls come from the whole dose curve; as a rule, active = well fitted curve in the direction sought with a large enough effect in the repeat runs; inconclusive = weak or mixed curves; inactive = no such curve, though single readings can be large; an effect the other way counts as inactive or inconclusive.

This note sets out measurements from PubChem BioAssay (Tox21).

One assay in a line: qHTS RealTime-Glo MT Cell Viability Assay in HepG2 cells - 40 hour (AID 1224870). Note: nearly all actives have a fitted effect of over 50% in size. Conditions: RealTime-Glo luminescence; series mostly up to 76.8 µM. Put shortly:
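Real-time viability: cells seeded at 600 per well together with NanoLuc and cell-permeant prosubstrate, compounds added after 5 h incubation. Luminescence tracked at 0, 8, 16, 24, 32 and 40 h of exposure.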
For orientation: qHTS replaces the single test concentration by a dilution series.
Regarding `CNC(=O)N(c1ccccc1)c1ccccc1`, the Potency entry is “inactive”.
The same measure, in the same setting: in the case of `CC1(C)C(=O)N(Br)C(=O)N1Cl` it was “inactive”; in that of `CCCCCCCCSCCO`, “inactive”; in that of `CC#N`, “inactive”.
Regarding `NC(=O)Nc1ccc(Cl)cc1`, the Potency entry was “inactive”.
Consider `OC/C(Br)=C(\Br)CO`, for which the Potency result was “inactive”.
As for `CC1=CC(=O)CC(C)(C)C1(O)/C=C/C(C)=C\C(=O)O` (stereo unspecified), the Potency result was “inactive”.
Same read-out and setting: in the case of `CCCOC(=O)c1ccc(N)cc1` it was “inactive”; in that of `CCCCC(CC)CNCC(CC)CCCC` (stereo unspecified), “inactive”; in that of `O=C(CCC1CCN(Cc2ccccc2)CC1)c1ccc2c(c1)NCCCC2`, “inactive”.
For `CC(=O)OCC(=O)[C@H]1CC[C@H]2[C@@H]3CCC4=CC(=O)CC[C@]4(C)[C@H]3CC[C@]12C`, the Potency result is “inactive”.
For `COC(=O)c1cc(Cl)ccc1NS(=O)(=O)C(F)(F)F`, the Potency result is “inactive”.
For the compound `CC(=O)CC(c1ccc([N+](=O)[O-])cc1)c1c(O)c2ccccc2oc1=O` (stereo unspecified), the Potency result was “inactive”.
Still for that read-out and setting: in the case of `CCOC(=O)c1ccccc1OC` it was “inactive”; in that of `c1cnc2c(n1)CCCC2`, “inactive”; in that of `CO[C@H]1O[C@H](CO)[C@@H](O)[C@H](O)[C@H]1O`, “inactive”.
`O=C(/C=C/c1ccccc1)OCCCc1ccccc1`: the Potency result was “inactive”.
With `C=CCCCCCCCCCCCCCCCC`, the activity change, negative = cytotoxic is 26.4% [at 6.97 µM].
For `CCCCC(=O)O[C@]1(C(=O)CO)CC[C@H]2[C@@H]3CCC4=CC(=O)CC[C@]4(C)[C@H]3[C@@H](O)C[C@@]21C`, the Potency entry is “inactive”.
Still for that read-out and setting: in the case of `NC(=O)N(O)[C@@H]1C=C[C@H](Oc2cccc(Oc3ccc(F)cc3)c2)C1` it was “inactive”; in that of `CC1CC(O)CC(C)(C)C1` (stereo unspecified), “inactive”.
The same measure, in the same setting: then `N#C[C@@H]1C[C@@H]2C[C@@H]2N1C(=O)[C@@H](N)C12CC3CC(CC(O)(C3)C1)C2`, with “inactive”; and `O=Cc1c(Cl)cccc1Cl`, with “inactive”.
`CC1(C)O[C@@H]2C[C@H]3[C@@H]4CCC5=CC(=O)C=C[C@]5(C)[C@H]4[C@@H](O)C[C@]3(C)[C@]2(C(=O)CO)O1`: the Potency entry is “inactive”.
For `CCCCCCCCCCCCCCCCBr`, the activity change, negative = cytotoxic was 2.22% [at 15.8 µM].
As for `CCCCCCOC(=O)C(C)C`, the Potency entry was “inactive”.
The same measure, in the same setting: in the case of `COC(=O)c1cc(S(N)(=O)=O)ccc1OC` it was “inactive”.
Turning to `C=CC(C)(O)CCCC(C)CCCC(C)CCCC(C)C` (stereo unspecified), the Potency entry was “inactive”.
The same measure, in the same setting: then `CN1C(=O)CC(C)(c2ccccc2)C1=O` (stereo unspecified), with “inactive”.
With `C[C@]12CCC(=O)C=C1C=C[C@@H]1[C@@H]2CC[C@@]2(C)[C@H]1CC[C@@]21CCC(=O)O1`, the Potency entry is “inactive”.
For `Cc1occc1C(=O)Nc1ccc(C(=O)N2CCC(F)(F)/C(=C\C(=O)N3CCC(N4CCCCC4)CC3)c3ccccc32)cc1`, the Potency result was “inactive”.
Still for that read-out and setting: in the case of `CCCC1C(CC)=CC(CC)=CN1c1ccccc1` (stereo unspecified) it was “inactive”; in that of `CC(=O)[C@H]1CC[C@H]2[C@@H]3C[C@H](C)C4=CC(=O)CC[C@]4(C)[C@H]3[C@@H](O)C[C@]12C`, “inactive”; in that of `C=CC(=C)CCCC(C)(C)OC(C)=O`, “inactive”.
For `O=S1OCCO1`, the Potency entry is “inactive”.
As for `C1COCO1`, the Potency entry was “inactive”.
As for `CC(=O)Nc1ccccc1C`, the Potency entry is “inactive”.
Same read-out and setting: then `COc1cc2[nH]c(=O)[nH]c(=O)c2cc1OC`, with “inactive”; and `N#C/C(=C1/SC[C@@H](c2ccc(Cl)cc2Cl)S1)n1ccnc1`, with “inactive”.

A short description of a further assay: A CellTox Green Cytotoxicity Assay to monitor cytotoxicity in HEK293 cells - 40 hour (AID 1224871). Note: nearly all actives have a fitted effect of over 45% in size. Note: potency is the fitted concentration of half-maximal effect. Conditions: CellTox Green fluorescence; series mostly up to 76.8 µM. Put shortly:
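Cytotoxicity was tracked continuously in HEK293 cells by a DNA-binding dye excluded from viable cells. Compounds were transferred in DMSO 5 h after seeding; fluorescence was recorded at intervals up to 40 h.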
As for `CNC(=O)N(c1ccccc1)c1ccccc1`, the Potency result is “inactive”.
As to `CC1(C)C(=O)N(Br)C(=O)N1Cl`, the Potency result is “inactive”.
The same measure, in the same setting: then `CCCCCCCCSCCO`, with “inactive”; and `CC#N`, with “inactive”; and `NC(=O)Nc1ccc(Cl)cc1`, with “inactive”.
Same read-out and setting: in the case of `OC/C(Br)=C(\Br)CO` it was “inactive”.
Consider `CC1=CC(=O)CC(C)(C)C1(O)/C=C/C(C)=C\C(=O)O` (stereo unspecified), for which the Potency entry was “inactive”.
As to `CCCOC(=O)c1ccc(N)cc1`, the Potency result was “inactive”.
As for `CCCCC(CC)CNCC(CC)CCCC` (stereo unspecified), the Potency entry is “inactive”.
Still for that read-out and setting: then `COC(=O)c1cc(Cl)ccc1NS(=O)(=O)C(F)(F)F`, with “inactive”; and `CC(=O)CC(c1ccc([N+](=O)[O-])cc1)c1c(O)c2ccccc2oc1=O` (stereo unspecified), with “inactive”; and `CCOC(=O)c1ccccc1OC`, with “inactive”.
For the compound `c1cnc2c(n1)CCCC2`, the Potency is 43.6 µM (active).
Turning to `CO[C@H]1O[C@H](CO)[C@@H](O)[C@H](O)[C@H]1O`, the Potency result is “inactive”.
For `O=C(/C=C/c1ccccc1)OCCCc1ccccc1`, the Potency result was “inactive”.
On to `C=CCCCCCCCCCCCCCCCC`, for which the cytotoxicity increase was -6.74% [at 6.97 µM].
Regarding `CCCCC(=O)O[C@]1(C(=O)CO)CC[C@H]2[C@@H]3CCC4=CC(=O)CC[C@]4(C)[C@H]3[C@@H](O)C[C@@]21C`, the Potency result was “inactive”.
Consider `NC(=O)N(O)[C@@H]1C=C[C@H](Oc2cccc(Oc3ccc(F)cc3)c2)C1`, for which the Potency was 43.6 µM (active).
For `CC1CC(O)CC(C)(C)C1` (stereo unspecified), the Potency entry is “inactive”.
`N#C[C@@H]1C[C@@H]2C[C@@H]2N1C(=O)[C@@H](N)C12CC3CC(CC(O)(C3)C1)C2`: the Potency entry is “inactive”.
`O=Cc1c(Cl)cccc1Cl`: the Potency entry was “inactive”.
Consider `CC1(C)O[C@@H]2C[C@H]3[C@@H]4CCC5=CC(=O)C=C[C@]5(C)[C@H]4[C@@H](O)C[C@]3(C)[C@]2(C(=O)CO)O1`, for which the Potency entry was “inactive”.
Regarding `CCCCCCCCCCCCCCCCBr`, the cytotoxicity increase is -0.351% [at 15.8 µM].
Take `CCCCCCOC(=O)C(C)C`: the Potency entry is “inactive”.
As for `COC(=O)c1cc(S(N)(=O)=O)ccc1OC`, the Potency result was “inactive”.
For the compound `C=CC(C)(O)CCCC(C)CCCC(C)CCCC(C)C` (stereo unspecified), the Potency entry was “inactive”.
In the case of `CN1C(=O)CC(C)(c2ccccc2)C1=O` (stereo unspecified), the Potency entry was “inactive”.
Consider `C[C@]12CCC(=O)C=C1C=C[C@@H]1[C@@H]2CC[C@@]2(C)[C@H]1CC[C@@]21CCC(=O)O1`, for which the Potency result was “inactive”.
Turning to `Cc1occc1C(=O)Nc1ccc(C(=O)N2CCC(F)(F)/C(=C\C(=O)N3CCC(N4CCCCC4)CC3)c3ccccc32)cc1`, the Potency entry was “inactive”.
Regarding `CCCC1C(CC)=CC(CC)=CN1c1ccccc1` (stereo unspecified), the Potency entry is “inactive”.
As for `CC(=O)[C@H]1CC[C@H]2[C@@H]3C[C@H](C)C4=CC(=O)CC[C@]4(C)[C@H]3[C@@H](O)C[C@]12C`, the Potency result was “inactive”.
As for `C=CC(=C)CCCC(C)(C)OC(C)=O`, the Potency result is “inactive”.
For the compound `O=S1OCCO1`, the Potency result is “inactive”.
For the compound `C1COCO1`, the Potency result was “inactive”.
As for `CC(=O)Nc1ccccc1C`, the Potency entry is “inactive”.
In the case of `COc1cc2[nH]c(=O)[nH]c(=O)c2cc1OC`, the Potency entry is “inactive”.
Take `N#C/C(=C1/SC[C@@H](c2ccc(Cl)cc2Cl)S1)n1ccnc1`: the Potency result was “inactive”.
